Data reported in the supplement of paper PMC6555819.

Legend:
Assay in all cases: PBM binding z-score (relative to random genomic background probes); higher = stronger binding; sequences stand for … in GC…GCGATTGACAGCGTAGAATGAAGG
[1] = test system: PPARg:RXRa DBDmut IVT, anti-RXR (DBD mutation: RXRa K156A/R161A, NR concentration 270 nM, RXRa partner concentration 90 nM)
Outline: (§1)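 Binding z-scores were set against random background probes. The data came from custom Agilent 4×180K protein-binding microarrays carrying double-stranded probes with 34-nt variable regions, incubated 1 h with ligand-free nuclear receptor dimers. Partner-specific antibodies detected binding, and scanned fluorescence was regression-normalized.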

[2] = test system: PPARg:RXRa IVT, anti-PPARg (NR concentration 270 nM, RXRa partner concentration 90 nM)
Outline: as §1

[3] = test system: PPARg DBDmut:RXRa IVT, anti-PPARg (DBD mutation: PPARg1 K132A/R137A, NR concentration 270 nM, RXRa partner concentration 90 nM)
Outline: as §1

[4] = test system: PPARg DBDmut IVT, anti-PPARg (DBD mutation: PPARg1 K132A/R137A, NR concentration 270 nM)
Outline: as §1

[5] = test system: PPARg homodimer (NR concentration 180 nM)
Outline: as §1

[6] = test system: PXR:RXRa (NR concentration 270 nM, RXRa partner concentration 90 nM)
Outline: as §1

[7] = test system: PXR homodimer (NR concentration 270 nM)
Outline: as §1

[8] = test system: RARa:RXR (NR concentration 270 nM, RXRa partner concentration 90 nM)
Outline: as §1

[9] = test system: RARa homodimer (NR concentration 270 nM)
Outline: as §1

[10] = test system: RARb:RXRa (NR concentration 270 nM, RXRa partner concentration 90 nM)
Outline: as §1

[11] = test system: RARb homodimer (NR concentration 270 nM)
Outline: as §1

[12] = test system: RARg:RXRa (NR concentration 270 nM, RXRa partner concentration 90 nM)
Outline: as §1

[13] = test system: RARg homodimer (NR concentration 270 nM)
Outline: as §1

[14] = test system: RXRa DBDmut IVT, anti-RXR (DBD mutation: RXRa K156A/R161A, NR concentration 90 nM)
Outline: as §1

[15] = test system: RXRa homodimer (NR concentration 180 nM)
Outline: as §1

[16] = test system: THRa:RXRa (NR concentration 90 nM, RXRa partner concentration 90 nM)
Outline: as §1

[17] = test system: THRa homodimer (NR concentration 90 nM)
Outline: as §1

[18] = test system: VDR homodimer (NR concentration 270 nM)
Outline: as §1

Sequence | PBM binding z-score [1] | PBM binding z-score [2] | PBM binding z-score [3] | PBM binding z-score [4] | PBM binding z-score [5] | PBM binding z-score [6] | PBM binding z-score [7] | PBM binding z-score [8] | PBM binding z-score [9] | PBM binding z-score [10] | PBM binding z-score [11] | PBM binding z-score [12] | PBM binding z-score [13] | PBM binding z-score [14] | PBM binding z-score [15] | PBM binding z-score [16] | PBM binding z-score [17] | PBM binding z-score [18]
AGAACGAGGGCACGATGAGTTGATAGCAGAGTAG | 3.75 | 3.91 | 0.853 | 0.0308 | 0.364 | 1.17 | 0.453 | 1.01 | -0.256 | 2.32 | 1.22 | 2.18 | 2.42 | 1.77 | 1.57 | 2.03 | 0.236 | 1.66
TAGCCTAGGTCATTGCGCCAGTATAGTACGCATC | 1.65 | 2.83 | 1.15 | 0.064 | 1.7 | 1.89 | -0.0218 | 2.62 | -0.455 | 3.7 | 2.53 | 3.8 | 3.99 | 1.74 | 3 | 2.8 | 1.07 | 1.54
CCAGACAGGTGAGTAGGTAACTCAGCCTCGATTA | 2.01 | 1.66 | -0.259 | -0.369 | 1.08 | -0.277 | -0.0681 | 0.388 | 0.546 | 0.279 | 0.326 | 0.196 | 0.224 | 0.331 | 0.246 | 0.0417 | 0.159 | -0.162
TGGAGTAGGTTAGGGGCATTCAGAATGGCGTCGA | 2.77 | 3.44 | 1.09 | 0.719 | 2.02 | 1.18 | 1.43 | 0.932 | 0.935 | 1.6 | 1.6 | 0.847 | 0.846 | -0.404 | 0.803 | 1.51 | 1.06 | 1.57
ATATGTAGGTTAAGGGTCTTTCAGGTTGGTTCGC | 7.78 | 7.16 | 1.06 | 1.67 | 2.46 | 1.45 | 1.1 | 1.64 | 1.86 | 1.55 | 1.78 | 1 | 0.853 | 0.724 | 1.96 | 1.54 | 1.44 | 1.64
TCGTATAGGTAAAAGGTGAAAGTCGGTGTGGTAA | 3.45 | 3.77 | 0.0937 | 0.179 | 2.3 | 1.96 | 1.02 | 3.01 | 1.25 | 2.08 | 2.13 | 2.13 | 0.793 | 1.59 | 3.14 | 1.85 | 0.583 | 0.462
CGTCCAAGATCATAGGAGGTCAGTGAAGACAGAT | 0.389 | 1.23 | 0.673 | 0.577 | 1.4 | 2.93 | 0.844 | 2.62 | 0.513 | 2.25 | 3.26 | 2.22 | 2.22 | 0.36 | 2.03 | 3.98 | 0.538 | 1.21
CCTAATGGGCCAAAAAGGTCATTGATGCCGATAA | 2.24 | 2.34 | -0.601 | -0.248 | 3.03 | 4.65 | 2.85 | 5.08 | 1.31 | 3.99 | 4.33 | 4.34 | 4.05 | 1.29 | 4.45 | 3.03 | 0.29 | 2.59
CCTCGGAGGACAGAAGTTCAGAGCTGTCCGCTTT | -0.783 | -0.951 | -1.61 | -1.82 | -0.0548 | 0.556 | -0.104 | -0.223 | -0.677 | 1.59 | 1.88 | 1.28 | 1.36 | 0.706 | -0.0645 | 0.325 | -0.73 | 0.521
CGAACTAGGTTAAGGACAGTGAATCTCCGCACGC | 6.49 | 5.67 | 0.439 | 1.14 | 1.07 | -0.145 | 0.015 | 0.949 | -0.21 | 1.47 | 1.1 | 0.615 | 0.965 | 0.432 | 0.533 | 3.11 | 3.05 | -0.012
CGAACTAGGTCATAGACAGGACAGTGAATAGTAA | 7.81 | 8.39 | 2.54 | 1.39 | 1.46 | 1.43 | 0.213 | 2.07 | 0.165 | 3.55 | 2.43 | 4.2 | 4.11 | 1.6 | 3.32 | 2.62 | 0.586 | 0.676
TCATATGGGTAAAAGGTGAAAGTCGGTGTGGTAA | 4.48 | 4.52 | 0.558 | 0.338 | 1.03 | 1.61 | -0.132 | 2.3 | 0.788 | 1.85 | 1.98 | 1.7 | 0.446 | 1.05 | 2.64 | 1.46 | 0.164 | -0.0613
CCGAGCAGGCCAATCTGGGTCACTCAAGGCTTGA | 3.97 | 4.58 | -1.06 | -1.1 | 0.368 | 0.937 | -0.646 | 1.17 | -1.1 | 1.77 | 2.28 | 1.25 | 1.68 | 0.0945 | 1.15 | 3.72 | 0.404 | 0.347
TCGAGTAGGTTAGGGGCAGTCAGAATGGCGTCGA | 2 | 1.49 | -0.663 | -0.988 | 0.763 | 0.184 | 0.227 | 0.265 | -0.345 | 1.08 | 1.27 | 0.245 | 0.258 | 0.0348 | 0.203 | 0.742 | 0.229 | 0.0516
